Assay results: article PMC4552634, “A New Set of Chemical Starting Points with Plasmodium falciparum Transmission-Blocking Potential for Antimalarial Drug Discovery” (PLoS ONE, 2015)
Screen size: about 13,000 compounds; about 3,200 (25%) showed an effect of 50% or more. This is one part of the list.

tested on: P. falciparum stage V gametocytes; set-up: BacTiter-Glo ATP luminescence viability of purified stage V gametocytes in 384-well plates, per cent inhibition versus DMSO; conditions: 48 h, 5 µM; inhibitor

First: Cc1cccc2[nH]c(-c3cccc(-c4cccc(CN5CCC(CO)CC5)c4)c3)nc12 [TCMDC-133131]
Second: c1ccc(CN2CCN(c3cc(-c4cncc(-c5ccccc5)c4)nc(-c4ccccc4)n3)CC2)cc1 [TCMDC-125589]
The “% Inhibition” value of the first is lower: -22.3% for the first, -13.47% for the second.

Compared with Nc1nccc(-c2ccc3c(-c4cccc(F)c4)cnc(N)c3c2)n1 [TCMDC-134545], c1cncc(-c2cc(N3CCc4ccccc4C3)nc(-c3ccncc3)n2)c1 [TCMDC-125419] is higher in “% Inhibition” value: -1.877% for the first, 60.68% for the second.

First: Cc1cc(NC(=O)c2ccsc2)ccc1OC1CCN(Cc2ccc(F)cc2)CC1 [TCMDC-133742]
Second: COCCNC(=O)c1ccc(OC2CCN(CC(C)=Cc3ccccc3)CC2)c(Cl)c1 [TCMDC-124691]
The “% Inhibition” value of the first is lower: 4.453% for the first, 9.67% for the second.

Going from COc1ccc(Nc2nccc(-c3c(-c4cccc(NC(=O)c5c(F)cccc5F)c4)nn4ccccc34)n2)cc1Cl [TCMDC-135970] to O=C(Nc1cccc(-c2ccc(-c3nc4ccc(C(F)(F)F)cc4[nH]3)cc2)c1)c1csnn1 [TCMDC-136905], the “% Inhibition” value rises from -50.42% to 5.589%.

Going from CS(=O)(=O)N(c1ccccc1)c1cc(C(=O)N[C@@H](Cc2ccccc2)[C@H](O)CNC2CC2)cc(N2CCCC2=O)c1 [TCMDC-138891] to CS(=O)(=O)N(c1ccccc1)c1cc(C(=O)N[C@@H](Cc2ccccc2)[C@H](O)CNC2CCCCC2)cc(N2CCCC2=O)c1 [TCMDC-138850], the “% Inhibition” value rises from 19.46% to 25.67%.

First: CC(C)CCCC(C)NC[C@@H](O)[C@H](Cc1ccccc1)NC(=O)c1cc(N2CCCC2=O)cc(N(c2ccccc2)S(C)(=O)=O)c1 (some centres unmarked) [TCMDC-138851]
Second: CCNc1cc(C(=O)N[C@@H](Cc2ccccc2)[C@H](O)CNC2CCSCC2)cc(N2CCCC2=O)c1 [TCMDC-134686]
The “% Inhibition” value of the first is higher: 82.88% for the first, 19.67% for the second.

Going from COc1ccc(NC(=O)[C@H](C)Nc2cc(C)nc(NCC3CCCCC3)n2)cc1 [TCMDC-134922] to COc1ccc(Nc2nccc(NCCNC(=O)c3cc4ccccc4s3)n2)cc1 [TCMDC-133643], the “% Inhibition” value rises from -9.943% to 10.68%.

Compared with CCOC(=O)c1ccc(N2CCN(c3cc(Cl)ccc3C)CC2)c(NC(=O)Nc2ccc(Cl)c(Cl)c2)c1 [TCMDC-124007], CCN1CCN(c2cc(C)c3cc(NC(=O)c4cccc(Cl)c4)ccc3n2)CC1 [TCMDC-125580] is higher in “% Inhibition” value: -37.8% for the first, 30.18% for the second.

Compared with CS(=O)(=O)Nc1ccc2c(C3CCN(CC4CCN(C(=O)/C=C/c5ccc(Cl)c(Cl)c5)CC4)CC3)c[nH]c2c1 [TCMDC-139959], CS(=O)(=O)Nc1ccc2[nH]cc(C3CCN(CC4CCN(C(=O)/C=C/c5ccc(Cl)c(Cl)c5)CC4)CC3)c2c1 [TCMDC-139813] is higher in “% Inhibition” value: -60.99% for the first, 20.88% for the second.

Going from O=C(/C=C/c1ccc(Cl)c(Cl)c1)N1CCC(CN2CCC(c3c[nH]c4ccc(NS(=O)(=O)c5cccs5)cc34)CC2)CC1 [TCMDC-139955] to CC(=O)Nc1ccc2[nH]cc(C3CCN(CC4CCN(C(=O)/C=C/c5ccc(Cl)c(Cl)c5)CC4)CC3)c2c1 [TCMDC-139853], the “% Inhibition” value falls from 57.44% to 21.75%.

Going from O=C(/C=C/c1ccc(Cl)c(Cl)c1)N1CCC(CN2CCC(c3c[nH]c4cnccc34)CC2)CC1 [TCMDC-140135] to O=C(/C=C/c1ccc(Cl)c(Cl)c1)N1CCC(CN2CCC(c3c[nH]c4ccncc34)CC2)CC1 [TCMDC-140074], the “% Inhibition” value rises from 46.53% to 108.3%.

Going from O=C(/C=C/c1ccc(Cl)c(Cl)c1)N1CCC(CN2CCC(c3c[nH]c4ncccc34)CC2)CC1 [TCMDC-139846] to O=C(/C=C/c1ccc(Cl)c(Cl)c1)N1CCC(CN2CCC(c3c[nH]c4ccc(O)cc34)CC2)CC1 [TCMDC-139786], the “% Inhibition” value rises from 9.268% to 94.36%.

Compared with O=C(/C=C/c1ccc(Cl)c(Cl)c1)N1CCC(CCN2CCC(c3c[nH]c4ccccc34)CC2)CC1 [TCMDC-139620], O=C(/C=C/c1ccc(Cl)c(Cl)c1)N1CCC(CCN2CCC(c3c[nH]c4cnccc34)CC2)CC1 [TCMDC-140136] is higher in “% Inhibition” value: 8.374% for the first, 111.3% for the second.

Compared with O=C(/C=C/c1ccc(Cl)c(Cl)c1)N1CCC(CCN2CCC(c3c[nH]c4ccncc34)CC2)CC1 [TCMDC-140075], CC(=O)Nc1ccc2[nH]cc(C3CCN(CCC4CCN(C(=O)/C=C/c5ccc(Cl)c(Cl)c5)CC4)CC3)c2c1 [TCMDC-139854] is lower in “% Inhibition” value: 91.37% for the first, 30.15% for the second.

Compared with CCc1nc(N)nc(N)c1-c1ccccc1 [TCMDC-124296], O=C(Nc1ccc(F)cc1)c1nc2ccccc2nc1Cl [TCMDC-124769] is higher in “% Inhibition” value: -28.74% for the first, 24.46% for the second.

Compared with COCCN(C)CCCOc1cc2c(cc1OC)ncn2-c1cc(OCc2ccccc2C(F)(F)F)c(C(N)=O)s1 [TCMDC-135214], Cc1cccc2nc(-c3ccc(-c4cccc(CNCc5cnn(-c6ccccc6)n5)c4)s3)[nH]c12.O=C(O)C(F)(F)F [TCMDC-132972] is lower in “% Inhibition” value: 33.23% for the first, -22.07% for the second.

Compared with N=c1c(C(=O)NCc2ccccc2)cc2c(=O)n3ccccc3nc2n1CCc1ccccc1 [TCMDC-124378], O=C(NCc1ccccc1)OC1CNCCC1c1ccc(C(O)Cc2ccccc2)cc1 (centres unmarked) [TCMDC-141020] is higher in “% Inhibition” value: 0.2894% for the first, 26.78% for the second.

Going from CCS(=O)(=O)Nc1ccc2[nH]cc(C3CCN(CCC4CCN(C(=O)/C=C/c5ccc(Cl)c(Cl)c5)CC4)CC3)c2c1 [TCMDC-139930] to CS(=O)(=O)Nc1ccc2c(C3CCN(CCC4CCN(C(=O)/C=C/c5ccc(Cl)c(Cl)c5)CC4)CC3)c[nH]c2c1 [TCMDC-139956], the “% Inhibition” value falls from 78.45% to 32.42%.

Going from O=S(=O)(c1ccc2cc[nH]c2c1)N1CCC[C@@H]1CCN1CCC(c2c[nH]c3cnccc23)CC1 [TCMDC-141158] to O=C1COc2ccc(S(=O)(=O)N3CCC[C@@H]3CCN3CCC(c4c[nH]c5cnccc45)CC3)cc2N1 [TCMDC-141172], the “% Inhibition” value falls from 68.56% to 41.57%.

Going from CC1CCN(CC[C@H]2CCCN2S(=O)(=O)c2cccc(NC(=O)c3ccc(-c4ccc(Cl)cc4)o3)c2)CC1 [TCMDC-141078] to CNC(=O)c1ccc2[nH]cc(C3CCN(CC4CCN(C(=O)/C=C/c5ccc(Cl)c(Cl)c5)CC4)CC3)c2c1 [TCMDC-139980], the “% Inhibition” value falls from -28.73% to -32.3%.

Going from O=C(/C=C/c1ccc(Cl)c(Cl)c1)N1CCC(CCN2CCC(c3c[nH]c4cc5c(cc34)OCO5)CC2)CC1 [TCMDC-139836] to O=C(/C=C/c1ccc(Cl)c(Cl)c1)N1CCC(CN2CCC(c3c[nH]c4cc5c(cc34)OCO5)CC2)CC1 [TCMDC-139838], the “% Inhibition” value falls from 55.11% to -10.77%.

Compared with Cc1cccc(C(=O)NCCCN2CCC(NC(=O)/C=C/c3ccc(Cl)c(Cl)c3)CC2)c1 [TCMDC-133355], O=C(/C=C/c1ccc(Cl)c(Cl)c1)NCCCCCN1CC[C@H](NC(=O)/C=C/c2ccccc2)C1 [TCMDC-139561] is higher in “% Inhibition” value: -67.88% for the first, -7.699% for the second.

First: CC(C)(C)COC(=O)c1ccc(NC(=O)N[C@@H](Cc2ccc(O)cc2)C(=O)NC2CCN(Cc3ccc(O)cc3)C2)cc1 (some centres unmarked) [TCMDC-135356]
Second: COc1ccc2nccc([C@@H](O)CN3CCC(NC(=O)[C@@H]4Cc5ccccc5CN4C(=O)OC(C)(C)C)CC3)c2c1 [TCMDC-141035]
The “% Inhibition” value of the first is lower: -84.6% for the first, 29.65% for the second.

First: O=C(/C=C/c1ccc(Cl)c(Cl)c1)NCCCCCN1CCC(NC(=O)Nc2cc(Cl)nc(Cl)c2)CC1 [TCMDC-135889]
Second: O=C(/C=C/c1ccc(Cl)c(Cl)c1)NCCCCCN1CC[C@H](NC(=O)c2sc3ccccc3c2Cl)C1 [TCMDC-139562]
The “% Inhibition” value of the first is lower: -21.96% for the first, 48.14% for the second.

First: COc1cc2c(C3CCN(CC4CCN(C(=O)/C=C/c5ccc(Cl)c(Cl)c5)CC4)CC3)c[nH]c2cn1 [TCMDC-140246]
Second: Nc1cc2c(C3CCN(CC4CCN(C(=O)/C=C/c5ccc(Cl)c(Cl)c5)CC4)CC3)c[nH]c2cn1 [TCMDC-140133]
The “% Inhibition” value of the first is lower: -34.41% for the first, 101.5% for the second.

First: O=C(Nc1ccc(Cn2ncc(N3CCCNCC3)c(Cl)c2=O)cc1)Nc1ccc(SC(F)(F)F)cc1 [TCMDC-133320]
Second: c1cncc(CN2CCCN(c3ccc4c(c3)CCN(Cc3ccc(-c5ncc[nH]5)cc3)CC4)CC2)c1 [TCMDC-136551]
The “% Inhibition” value of the first is lower: -14.71% for the first, -8.506% for the second.

First: O=C(/C=C/c1ccc(Cl)c(Cl)c1)NCCCCCN1CCC(CCNC(=O)c2snnc2-c2ccccc2)CC1 [TCMDC-140007]
Second: O=C(C=Cc1ccc(Cl)c(Cl)c1)NCCCCCN1CCC(CCNC(=O)c2sc3ccccc3c2Cl)CC1 [TCMDC-139567]
The “% Inhibition” value of the first is lower: -18.32% for the first, 38.26% for the second.

Compared with O=C(C=Cc1ccc(Cl)c(Cl)c1)NCCCCCN1CCCC(CCCNC(=O)c2sc3ccccc3c2Cl)C1 (centres unmarked) [TCMDC-139579], O=C(/C=C/c1ccc(Cl)c(Cl)c1)NCCCCCN1CCCC(CNC(=O)c2sc3ccccc3c2Cl)C1 (centres unmarked) [TCMDC-139583] is lower in “% Inhibition” value: 100.9% for the first, 81.46% for the second.

First: O=C(C=Cc1ccc(Cl)c(Cl)c1)NCCCCCN1CCC(CCCNC(=O)c2sc3ccccc3c2Cl)CC1 [TCMDC-139573]
Second: O=C(/C=C/c1ccc(Cl)c(Cl)c1)NCCCCCN1CCC(c2[nH]nc(-c3ccccc3)c2Br)CC1 [TCMDC-139448]
The “% Inhibition” value of the first is higher: 86.01% for the first, -19.71% for the second.

Compared with CCC(NCc1ccc(-c2cncc(C(=O)NCC(C)C)c2)cc1)c1ccccc1 (centres unmarked) [TCMDC-134237], O=C(NCCNc1ccnc(Nc2ccc(F)cc2)n1)c1cc2ccccc2s1 [TCMDC-133637] is lower in “% Inhibition” value: 15.84% for the first, -20.49% for the second.

Going from CCc1ccc(-n2c(=O)c3cccnc3n2CC(=O)NC2CCCC2)cc1 [TCMDC-125158] to c1cncc(-c2cc(N3CCCCC3)nc(-c3ccncc3)n2)c1 [TCMDC-125594], the “% Inhibition” value rises from -2.653% to 3.34%.

Compared with c1ccc(N2CCN(c3cc(-c4cccnc4)nc(-c4ccncc4)n3)CC2)nc1 [TCMDC-125418], CN1CCN(c2cc(-c3cccnc3)nc(-c3ccncc3)n2)CC1 [TCMDC-125593] is higher in “% Inhibition” value: 44.02% for the first, 52.46% for the second.

In the case of CN1CCN(c2cc(-c3ccncc3)nc(-c3cccnc3)n2)CC1 [TCMDC-125596], the “% Inhibition” value is reported as 38.53%.
